From PubChem BioAssay (NCI)
The panel holds about 79,000 compounds, 15% with a hit somewhere; the sample as a whole holds those more often. Unmarked numbers belong to inactive results. Active and inactive are the calls of the source. No stated cut-off is given here; in the data, active means growth inhibition above about 70%; inactive means the rest.

Assays:
[1] = NCI Yeast Anticancer Drug Screen. Data for the rad50 strain (AID 155);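 further: 0% = growth of vehicle-only cultures of the same strain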; conditions: S. cerevisiae rad50 strain growth inhibition, stronger effect = higher value
In short: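 Cells are treated with compound, grown, and their growth is then scored against vehicle-only cultures of the same repair-deficient yeast strain.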

[2] = NCI Yeast Anticancer Drug Screen. Data for the mec2-1 strain (AID 157); conditions: S. cerevisiae mec2-1 strain, stronger effect = higher value
In short: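 Mutant yeast (mec2-1) grown with compound; growth inhibition relative to vehicle control reported.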

[3] = NCI Yeast Anticancer Drug Screen. Data for the sgs1 mgt1 strain (AID 161);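 further: 0% = growth of cultures given vehicle only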; conditions: S. cerevisiae sgs1 mgt1 strain, stronger effect = higher value
In short: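 Growth of a repair-deficient yeast mutant was monitored after compound treatment and expressed as inhibition relative to vehicle-treated cultures.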

[4] = NCI Yeast Anticancer Drug Screen. Data for the cln2 rad14 strain (AID 165);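 further: 0% = growth equal to vehicle treated cultures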; conditions: S. cerevisiae cln2 rad14 strain, stronger effect = higher value
In short: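 Readout is yeast growth inhibition versus vehicle-treated controls, using a strain with cln2 and rad14 alterations exposed to compound.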

[5] = NCI Yeast Anticancer Drug Screen. Data for the bub3 strain (AID 167); conditions: S. cerevisiae bub3 mutant strain, stronger effect = higher value
In short: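 Part of a panel of yeast mutants defective in DNA damage repair or cell cycle regulation. Each strain is grown with compound, and inhibition is calculated relative to solvent-treated cultures.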

[6] = NCI Yeast Anticancer Drug Screen. Data for the mlh1 rad18 strain (AID 175); conditions: S. cerevisiae mlh1 rad18 strain growth inhibition, stronger effect = higher value
In short: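 Genetically defined yeast (DNA repair-deficient) exposed to compounds; growth inhibition determined relative to vehicle.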

[7] = at 5.0 µM (retest, dose inferred, filed as 0.5)
[8] = at 50.0 µM (retest, dose inferred, filed as 5.0)

Row | Structure (SMILES) | growth inhibition [1, 7] | growth inhibition [1, 8] | growth inhibition ([1]; at 50.0 µM) | growth inhibition [2, 7] | growth inhibition [2, 8] | growth inhibition ([2]; at 50.0 µM) | growth inhibition [3, 7] | growth inhibition [3, 8] | growth inhibition ([3]; at 50.0 µM) | growth inhibition [4, 7] | growth inhibition [4, 8] | growth inhibition ([4]; at 50.0 µM) | growth inhibition [5, 7] | growth inhibition [5, 8] | growth inhibition ([5]; at 50.0 µM) | growth inhibition [6, 7] | growth inhibition [6, 8] | growth inhibition ([6]; at 50.0 µM)
1 | O=[N+]([O-])c1c(Cl)cccc1-c1c[nH]cc1Cl | 12% | 99% (active) | 92.8% (active) | 25% | 98% (active) | 93.4% (active) | 19% | 100% (active) | 93.5% (active) | -1% | 99% (active) | 90.9% (active) | 6% | 99% (active) | 92.2% (active) | 44% | 99% (active) | 37.8%
2 | O=S(=O)(NC1CCCCC1)c1ccc2c(c1)OCCOCCOCCOCCO2 | 7% | 22% | 40.3% | 9% | 37% | 23.8% | 0% | 63% | 70.7% (active) | -7% | 39% | 36% | -24% | 53% | 73.2% (active) | 5% | 31% | 65.5%
3 | CCCCCCCCCCCCNC(=O)NCC(OCC)OCC | -3% | 96% (active) | 89.3% (active) | 2% | 97% (active) | 91.5% (active) | 13% | 95% (active) | 92.3% (active) | 28% | 95% (active) | 83.3% (active) | 12% | 97% (active) | 91.8% (active) | -19% | 96% (active) | 90.3% (active)
4 | COc1cc2c(cc1OC)c1c(OC)c(OC)cc3c1c1c2sc(=S)n1CC3 | 4% | 59% | 93% (active) | 14% | 46% | 96.9% (active) | 11% | 55% | 96.1% (active) | 5% | 14% | 93.8% (active) | 4% | 33% | 95.4% (active) | 5% | 53% | 99% (active)
5 | CCCCCCCCCCCCCCSC(=N)N | 99% (active) | 95% (active) | 66.3% | 65% | 97% (active) | 98.5% (active) | 100% (active) | 95% (active) | 45.5% | 41% | 95% (active) | 54.5% | 100% (active) | 96% (active) | 98.7% (active) | 95% (active) | 96% (active) | 97.7% (active)
6 | COc1ccc(-c2nc(N)n(C)c2SSc2c(-c3ccc(OC)cc3)nc(N)n2C)cc1 | 2% | 26% | 23.6% | -4% | 26% | 5.2% | 28% | 27% | 2.5% | 6% | 30% | 6.95% | 41% | 50% | 3.6% | -2% | 28% | -15.6%
7 | O=C1C(N2CCOCC2)=C(Cl)C(=O)c2ncccc21 | 66% | 95% (active) | 83.8% (active) | 30% | 97% (active) | 83.8% (active) | 35% | 96% (active) | 89.8% (active) | 13% | 92% (active) | 89% (active) | 31% | 97% (active) | 89.7% (active) | 61% | 96% (active) | 89.3% (active)
8 | c1ccc(Nc2cccc3ccccc23)cc1 | -4% | 95% (active) | 94.8% (active) | -5% | 81% (active) | 96.2% (active) | -3% | 62% | 95.8% (active) | -1% | 32% | 95.1% (active) | 43% | 95% (active) | 91.5% (active) | -1% | 88% (active) | 95.5% (active)
9 | O=C(O)C(Cc1ccc(O)cc1)NC(=O)N(c1ccccc1)c1ccccc1 (stereo not given) | 0% | 38% | 17.2% | -11% | 52% | 25.1% | -205% | 79% (active) | 30.8% | 3% | 39% | 61.6% | 2% | 28% | 19% | -4% | 74% (active) | 28.5%
10 | CCCCCCCCCCCCCCOCCS(=O)(=O)O | 18% | 83% (active) | 70.8% (active) | -9% | 69% | 52.4% | 16% | 80% (active) | 78.8% (active) | -12% | 61% | 38.4% | 6% | 85% (active) | 29.8% | 7% | 83% (active) | 79.4% (active)
11 | CCOC(C)(OCC)C(N)c1ccccc1 (stereo not given) | -15% | -12% | 14.3% | 10% | -17% | 19.4% | 6% | 9% | -0.2% | -1% | 5% | -5.65% | 6% | 9% | -6.9% | 2% | 9% | 1.05%
12 | CN(C)C(=S)SC1(CN2CCOCC2)COc2c(Cl)cc(Cl)cc2C1=O (stereo not given) | 1% | 97% (active) | 90.4% (active) | 3% | 96% (active) | 76.2% (active) | 3% | 97% (active) | 95.3% (active) | 6% | 96% (active) | 75% (active) | 5% | 96% (active) | 79.3% (active) | 1% | 97% (active) | 89.5% (active)
13 | CC(C)CCCC(C)C1CCC2(C)C3=CCC4C(C)(CCC(O)C4(C)C)C3=CCC12C (stereo not given) | 0% | 83% (active) | 89% (active) | -18% | 94% (active) | 73% (active) | 11% | 95% (active) | 98% (active) | -8% | 84% (active) | 97.7% (active) | -6% | 95% (active) | 93.3% (active) | 21% | 97% (active) | 90.8% (active)
14 | CCn1cnc2[nH]cc(C#N)c2c1=O | -150% | 13% | 7.7% | -50% | -40% | -15.1% | -64% | -33% | 5.6% | -54% | -46% | 34.2% | -67% | -59% | -19.2% | -123% | -86% | 36.7%
15 | CC/C(=C(/CC)c1ccc(O)cc1)c1ccc([O-])cc1.CC/C(=C(/CC)c1ccc(O)cc1)c1ccc([O-])cc1.O=C([CH-]C(=O)c1ccccc1)c1ccccc1.O=C([CH-]C(=O)c1ccccc1)c1ccccc1.[Ti+4] | 64% | 95% (active) | 88.8% (active) | 60% | 97% (active) | 92% (active) | 74% (active) | 98% (active) | 92.8% (active) | 56% | 96% (active) | 91.5% (active) | 78% (active) | 98% (active) | 90.2% (active) | 80% (active) | 93% (active) | 89% (active)
16 | N#CC1C(=O)NC(=O)CC1c1ccccc1 (stereo not given) | 10% | 99% (active) | 99.2% (active) | -10% | 99% (active) | 99.2% (active) | 10% | 99% (active) | 99% (active) | 10% | 99% (active) | 99.3% (active) | 0% | 99% (active) | 99.3% (active) | 13% | 99% (active) | 99.2% (active)
17 | Cc1[nH]c2c(C)cccc2c1C1Cc2ccccc2N1 (stereo not given) | 3% | 99% (active) | 98.4% (active) | -1% | 99% (active) | 98.8% (active) | -12% | 98% (active) | 98.8% (active) | -5% | 98% (active) | 98.5% (active) | 6% | 98% (active) | 98.7% (active) | 4% | 98% (active) | 98.2% (active)
18 | OCC(O)C(O)C(/C=N/Nc1ccccc1)=N/Nc1ccccc1 (stereo not given) | 11% | 45% | 44% | 7% | 32% | 13.7% | 10% | 57% | 47.4% | 51% | 38% | 13.4% | 6% | -65% | -5.35% | 2% | 61% | 60.4%
19 | O=[N+]([O-])c1cccc(/C=N/Nc2ccc3ccccc3n2)c1O | 30% | 20% | 98% (active) | 1% | -23% | 98.8% (active) | 26% | 24% | 97.4% (active) | 1% | 3% | 93.3% (active) | 2% | 7% | 97.8% (active) | 16% | 14% | 97.5% (active)
20 | CCc1ccc(/C=C/c2ccc([N+](=O)[O-])cc2)nc1 | 0% | 68% | 62.2% | -5% | 41% | 40.6% | -5% | 42% | 33.5% | 6% | 39% | 7.1% | -5% | -8% | 45.9% | 3% | 44% | 69.5%
21 | Cn1nc(N)c2cccnc21 | 3% | 19% | -1.25% | -5% | 3% | 1.7% | -1% | 6% | 14.3% | 3% | 1% | 45.1% | 2% | 2% | -6.1% | 1% | 10% | 0.35%
22 | COc1ccccc1C1c2cc3c(cc2OC2(OC)COC(=O)C12)OCO3 (stereo not given) | 24% | 58% | 9.85% | 22% | 42% | 0% | 11% | 42% | 1.95% | 20% | 35% | 17% | 32% | 54% | 17.2% | 23% | 69% | 22%
23 | CN1C=Cc2ccccc2C1C(C1c2ccccc2C=CN1C)[N+](=O)[O-] (stereo not given) | 0% | 5% | -5.6% | 8% | 12% | -9.95% | -2% | 56% | 49% | 2% | 7% | 2.65% | -4% | 14% | 15.8% | -11% | 1% | -13.5%
24 | CCN(CC)Cc1cc(Nc2c3ccccc3nc3c2[nH]c2ccccc23)ccc1O | -6% | 18% | 82.5% (active) | 3% | 5% | 8.85% | -8% | -19% | 2.65% | 44% | 44% | -3% | 9% | 3% | -4.65% | -1% | -9% | 33.5%
25 | O=C(O)c1cccc(N=Nc2c(S(=O)(=O)O)ccc3c2C(=O)c2ccccc2C3=O)c1O | 17% | 38% | 30.4% | 8% | 17% | 36.8% | 8% | 38% | -2.5% | -21% | 17% | 71.1% (active) | -11% | 25% | -15.2% | 29% | 28% | 85.6% (active)
